Test results taken from PubChem BioAssay AID1159580 (chemical genetic matrix, 2015).
Screen size: about 5,500 compounds; about 2,000 (36%) were called active. Not shown: some 18% with an inconclusive outcome. No stated cut-off is given here; in the data, active means normalized growth mostly below about 0.91 (no sharp cut-off); inconclusive means no clear call, values can overlap the other calls; inactive means mostly above about 0.92. The list shows a part of the results.

Experiment: chemical genetic growth profiling, strain panel (AID 1159580);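 further: tested at 20 µM; growth read once vehicle control cultures reached saturation at 30 °C; 1 = growth at the plate median or of vehicle wells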
Conditions: growth OD

Measured: normalized growth

Cc1ncc([N+](=O)[O-])n1CCO
inactive: S. cerevisiae deletion strains, locus YJR075W, strain HOC1, stronger effect = lower value 1.01 | S. cerevisiae deletion strains, locus YKL009W, strain mrt4, stronger effect = lower value 0.969 | S. cerevisiae deletion strains, locus YKL068W, stronger effect = lower value 0.99 | S. cerevisiae deletion strains, locus YKL085W, strain MDH1 (second series), stronger effect = lower value 0.985 | S. cerevisiae deletion strains, locus YKL085W, strain MDH1, stronger effect = lower value 0.985 | S. cerevisiae deletion strains, locus YKL160W, strain elf1, stronger effect = lower value 0.955 | S. cerevisiae deletion strains, locus YKL190W, strain CNB1, stronger effect = lower value 0.99 | S. cerevisiae deletion strains, locus YKR001C, strain vps1, stronger effect = lower value 1 | S. cerevisiae deletion strains, locus YKR026C, strain gcn3, stronger effect = lower value 0.984 | S. cerevisiae deletion strains, locus YKR091W, strain srl3, stronger effect = lower value 0.962 | S. cerevisiae deletion strains, locus YLL001W, strain dnm1, stronger effect = lower value 0.926 | S. cerevisiae deletion strains, locus YLL026W, stronger effect = lower value 0.977 | S. cerevisiae deletion strains, locus YLL041C, strain sdh2, stronger effect = lower value 0.98 | S. cerevisiae deletion strains, locus YLR027C, strain aat2, stronger effect = lower value 0.98 | S. cerevisiae deletion strains, locus YLR039C, strain RIC1, stronger effect = lower value 0.972 | S. cerevisiae deletion strains, locus YLR058C, strain SHM2, stronger effect = lower value 0.97 | S. cerevisiae deletion strains, locus YLR102C, strain apc9, stronger effect = lower value 0.991 | S. cerevisiae deletion strains, locus YLR113W, strain HOG1, stronger effect = lower value 1.05 | S. cerevisiae deletion strains, locus YLR221C, strain rsa3, stronger effect = lower value 0.941 | S. cerevisiae deletion strains, locus YLR258W, strain gsy2, stronger effect = lower value 0.988 | S. cerevisiae deletion strains, locus YLR262C, strain YPT6 (second series), stronger effect = lower value 0.964 | S. cerevisiae deletion strains, locus YLR262C, strain YPT6, stronger effect = lower value 0.907 | S. cerevisiae deletion strains, locus YLR268W, strain sec22, stronger effect = lower value 1.08 | S. cerevisiae deletion strains, locus YLR320W, strain mms22, stronger effect = lower value 0.948 | S. cerevisiae deletion strains, locus YLR330W, strain CHS5, stronger effect = lower value 0.987 | S. cerevisiae deletion strains, locus YLR342W, strain FKS1 (second series), stronger effect = lower value 0.982 | S. cerevisiae deletion strains, locus YLR342W, strain FKS1, stronger effect = lower value 0.978 | S. cerevisiae deletion strains, locus YLR357W, strain rsc2, stronger effect = lower value 0.973 | S. cerevisiae deletion strains, locus YLR370C, strain arc18, stronger effect = lower value 0.972 | S. cerevisiae deletion strains, locus YLR371W, strain rom2, stronger effect = lower value 0.975 | S. cerevisiae deletion strains, locus YLR384C, strain iki3, stronger effect = lower value 0.982 | S. cerevisiae deletion strains, locus YLR418C, strain cdc73, stronger effect = lower value 0.991 | S. cerevisiae deletion strains, locus YML016C, strain PPZ1, stronger effect = lower value 0.986 | S. cerevisiae deletion strains, locus YML032C, strain rad52, stronger effect = lower value 1.01 | S. cerevisiae deletion strains, locus YML120C, strain ndi1, stronger effect = lower value 0.942 | S. cerevisiae deletion strains, locus YML124C, strain tub3, stronger effect = lower value 0.984 | S. cerevisiae deletion strains, locus YMR058W, strain fet3, stronger effect = lower value 0.983 | S. cerevisiae deletion strains, locus YMR078C, strain ctf18, stronger effect = lower value 0.976 | S. cerevisiae deletion strains, locus YMR125W, strain sto1, stronger effect = lower value 0.958 | S. cerevisiae deletion strains, locus YMR129W, stronger effect = lower value 0.98 | S. cerevisiae deletion strains, locus YMR205C, strain PFK2, stronger effect = lower value 0.936 | S. cerevisiae deletion strains, locus YMR223W, strain ubp8, stronger effect = lower value 0.952 | S. cerevisiae deletion strains, locus YMR231W, strain pep5, stronger effect = lower value 0.986 | S. cerevisiae deletion strains, locus YMR263W, strain SAP30, stronger effect = lower value 0.995 | S. cerevisiae deletion strains, locus YMR307W, strain GAS1, stronger effect = lower value 0.976 | S. cerevisiae deletion strains, locus YNL067W, strain RPL9B, stronger effect = lower value 0.994 | S. cerevisiae deletion strains, locus YNL071W, strain lat1, stronger effect = lower value 0.978 | S. cerevisiae deletion strains, locus YNL128W, strain TEP1, stronger effect = lower value 0.951 | S. cerevisiae deletion strains, locus YNL153C, strain GIM3, stronger effect = lower value 1.01 | S. cerevisiae deletion strains, locus YNL183C, strain NPR1, stronger effect = lower value 1.03 | S. cerevisiae deletion strains, locus YNL209W, strain ssb2, stronger effect = lower value 0.974 | S. cerevisiae deletion strains, locus YNL233W, strain BNI4, stronger effect = lower value 1.02 | S. cerevisiae deletion strains, locus YNL248C, strain rpa49, stronger effect = lower value 0.981 | S. cerevisiae deletion strains, locus YNL250W, strain rad50, stronger effect = lower value 0.975 | S. cerevisiae deletion strains, locus YNL271C, strain bni1, stronger effect = lower value 0.989 | S. cerevisiae deletion strains, locus YNL298W, strain CLA4, stronger effect = lower value 0.992 | S. cerevisiae deletion strains, locus YNL307C, strain MCK1, stronger effect = lower value 0.989 | S. cerevisiae deletion strains, locus YNL322C, strain KRE1 (second series), stronger effect = lower value 0.974 | S. cerevisiae deletion strains, locus YNL322C, strain KRE1, stronger effect = lower value 0.986 | S. cerevisiae deletion strains, locus YNR049C, strain mso1, stronger effect = lower value 0.96 | S. cerevisiae deletion strains, locus YNR052C, strain pop2, stronger effect = lower value 0.989 | S. cerevisiae deletion strains, locus YOL006C, strain TOP1, stronger effect = lower value 1 | S. cerevisiae deletion strains, locus YOL012C, strain htz1 0.99 | S. cerevisiae deletion strains, locus YOL147C, strain pex11, stronger effect = lower value 0.986 | S. cerevisiae deletion strains, locus YOR001W, strain rrp6, stronger effect = lower value 1 | S. cerevisiae deletion strains, locus YOR061W, strain CKA2, stronger effect = lower value 0.967 | S. cerevisiae deletion strains, locus YOR069W, strain VPS5, stronger effect = lower value 0.989 | S. cerevisiae deletion strains, locus YOR070C, strain gyp1, stronger effect = lower value 0.987 | S. cerevisiae deletion strains, locus YOR080W, strain dia2, stronger effect = lower value 0.977 | S. cerevisiae deletion strains, locus YOR083W, strain WHI5, stronger effect = lower value 0.954 | S. cerevisiae deletion strains, locus YOR106W, strain vam3, stronger effect = lower value 0.937 | S. cerevisiae deletion strains, locus YOR136W, strain idh2, stronger effect = lower value 0.984 | S. cerevisiae deletion strains, locus YOR144C, strain elg1, stronger effect = lower value 0.989 | S. cerevisiae deletion strains, locus YOR184W, strain ser1, stronger effect = lower value 0.998 | S. cerevisiae deletion strains, locus YOR231W, strain MKK1, stronger effect = lower value 1.06 | S. cerevisiae deletion strains, locus YOR265W, strain rbl2, stronger effect = lower value 0.985 | S. cerevisiae deletion strains, locus YOR270C, strain vph1, stronger effect = lower value 0.958 | S. cerevisiae deletion strains, locus YOR290C, strain snf2, stronger effect = lower value 0.91 | S. cerevisiae deletion strains, locus YOR316C, strain cot1, stronger effect = lower value 0.992 | S. cerevisiae deletion strains, locus YPL051W, strain arl3, stronger effect = lower value 0.978 | S. cerevisiae deletion strains, locus YPL055C, strain LGE1, stronger effect = lower value 0.974 | S. cerevisiae deletion strains, locus YPL078C, strain atp4, stronger effect = lower value 0.959 | S. cerevisiae deletion strains, locus YPL106C, strain sse1, stronger effect = lower value 0.943 | S. cerevisiae deletion strains, locus YPL240C, strain hsp82, stronger effect = lower value 0.983 | S. cerevisiae deletion strains, locus YPL241C, strain CIN2, stronger effect = lower value 0.982 | S. cerevisiae deletion strains, locus YPL256C, strain CLN2, stronger effect = lower value 1.1 | S. cerevisiae deletion strains, locus YPR119W, strain clb2, stronger effect = lower value 0.992 | S. cerevisiae deletion strains, locus YPR141C, strain kar3, stronger effect = lower value 0.982 | S. cerevisiae deletion strains, locus YPR163C, strain tif3, stronger effect = lower value 0.987 | S. cerevisiae deletion strains, locus YPR167C, strain met16, stronger effect = lower value 0.998 | S. cerevisiae deletion strains, strain wtn01, stronger effect = lower value 1.02 | S. cerevisiae strains, strain wild type, stronger effect = lower value 0.98
